For 96 molecules, inhibition results are on record in PubChem BioAssay AID1626 (SRMLSC, 2009).

Among all 220,000 compounds or so, about 2,000 (0.91%) were called active. Not shown: some 2% with an inconclusive outcome. Not all results are given here. Measured potencies and affinities stand elsewhere. Values without a mark were called inactive. No stated cut-off is given here; in the data, inconclusive means inhibition above about 80% without an active follow-up result; inactive means below that; test concentration not stated here.

A short description of this experiment: M. tuberculosis H37Rv growth inhibitors, H37Rv strain (AID 1626).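 Further: bacteria incubated seven days before Alamar blue readout; 0% = bacteria only wells and 100% = bacteria with antibiotic wells.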 The following applies: active compounds read high, concentration not given here.
`Cc1ccc(S(=O)(=O)N(C)C)cc1-n1c(SCC(=O)Nc2ccccc2)nc2ccccc2c1=O`: the inhibition is 1.63%.

On to `Cc1nnc(Sc2cc(NCCCO)c([N+](=O)[O-])c3nonc23)s1`, for which the inhibition was -2.43%.

Regarding `CCOC(=O)N1CCN(c2cc(NCCO)c([N+](=O)[O-])c3nonc23)CC1`, the inhibition was -2.1%.

For the molecule `Cc1nnc(Sc2cc(NCCO)c([N+](=O)[O-])c3nonc23)s1`, the inhibition is -7.45%.

Turning to `Cn1ccnc1Sc1cc(NCCCO)c([N+](=O)[O-])c2nonc12`, the inhibition was 2.79%.

`COC(=O)CNC(=O)COC(=O)/C=C/c1ccccc1[N+](=O)[O-]`: the inhibition was 3.19%.

Regarding `Cc1ccc(S(=O)(=O)NCCc2nnc3ccc(NCCCOC(C)C)nn23)cc1`, the inhibition was 0.94%.

Take `CC1(c2cc([N+](=O)[O-])cc([N+](=O)[O-])c2)CC(C)(C)N(C(=O)c2ccccc2)c2ccccc21` (stereo unspecified): the inhibition is 2.82%.

For the molecule `CC1(c2ccc([N+](=O)[O-])cc2)CC(C)(C)N(C(=O)c2ccccc2)c2ccccc21` (stereo unspecified), the inhibition was 6.73%.

For the molecule `CC(=O)C1=C(O)C(=O)N(Cc2ccco2)C1c1ccc2c(c1)OCO2` (stereo unspecified), the inhibition was -9.04%.

Consider `CC(C)NC(=O)C(=O)NCCc1ccc(Cl)cc1`, for which the inhibition was -1.47%.

Turning to `CCOC(=O)c1c(C)[nH]c(NC(=O)Nc2c(C)n(C)n(-c3ccccc3)c2=O)c1C`, the inhibition was -2.03%.

As to `COc1ccc(O)c2c(=O)c3c(OC)cc4c(c3oc12)C1C=COC1O4` (stereo unspecified), the inhibition was -3.61%.

Take `Cn1cc(CN2CCCC(C(=O)c3ccc(-c4ccccc4)cc3)C2)cn1` (stereo unspecified): the inhibition was -1.15%.

Consider `CSc1ccccc1C(=O)C1CCCN(Cc2cnn(-c3ccccc3)c2)C1` (stereo unspecified), for which the inhibition is 0.775%.

For `Cc1ccc(NC(=O)/C=C\C(=O)NCC(=O)O)cc1`, the inhibition is -2.38%.

As to `COC(=O)C1=C(C(=O)OC)[C@@H]2Nc3ccccc3[C@@]23C[C@@H](C(=O)OC)N(C(=O)c2ccco2)C3=N1`, the inhibition is -1.72%.

`O=C(NCc1cn(-c2ccccc2)nc1-c1ccccc1)c1ccc([N+](=O)[O-])cc1`: the inhibition was -4%.

On to `O=C(NCc1cn(-c2ccccc2)nc1-c1ccccc1)c1cccc([N+](=O)[O-])c1`, for which the inhibition is 10.1%.

Regarding `O=C(NCc1ccco1)c1cc([N+](=O)[O-])ccc1Cl`, the inhibition is -6.78%.

As to `Cc1ccc(C(=O)NCc2ccco2)cc1[N+](=O)[O-]`, the inhibition is 0.79%.

With `CCOc1ccc(-c2cnc(N)n2C)cc1`, the inhibition was 5.53%.

As to `Cc1ccc(CSCCNC(=O)CN(c2cccc([N+](=O)[O-])c2)S(C)(=O)=O)cc1`, the inhibition was 0.16%.

On to `Cc1noc(C)c1COC(=O)C1(c2cccc(F)c2)CCCC1`, for which the inhibition is 5.81%.

Turning to `CCOC(=O)CC(=O)CSc1ncnc2c1nnn2-c1ccc(OC)cc1`, the inhibition is 0.52%.

For the molecule `COC(=O)c1cccc(COC(=O)c2cccnc2SC)c1`, the inhibition is 5.06%.

As to `Cc1nn(C)c2ncc(C(N)=O)c(Oc3ccc(Cl)cc3)c12`, the inhibition was -11.3%.

Consider `Cc1nc(-c2ccc(Cl)cc2)sc1C1(C)CC(c2cccc([N+](=O)[O-])c2)=NO1` (stereo unspecified), for which the inhibition is -8.66%.

Take `Cc1ccccc1CN(c1ccc(C(=O)NCc2cccnc2)cc1)S(C)(=O)=O`: the inhibition is -13.5%.

For `Cc1ccc(SCC(=O)Nc2ccc(S(=O)(=O)Nc3nccs3)cc2)cc1`, the inhibition is 13.6%.

As to `Fc1ccc(-n2cc(-c3ccccc3)c3c(NN4CCOCC4)ncnc32)cc1`, the inhibition is -8.02%.

For `c1ccc(-c2cn(-c3ccccc3)c3ncnc(NCCCN4CCOCC4)c23)cc1`, the inhibition was 1.78%.

`CCN=C(N/N=C/c1ccc([N+](=O)[O-])cc1)SC`: the inhibition is -6.2%.

In the case of `O=C(CNc1ccccc1C(=O)O)c1ccccc1`, the inhibition is -10.8%.

Take `Cc1ccc(NC(=O)C/C(N)=N/O)cc1C`: the inhibition is 72.6%.

As for `Cc1ccc(S(=O)(=O)N(C)Cc2ccc(C(=O)NN=C3C4CC5CC(C4)CC3C5)cc2)cc1`, the inhibition is -4.86%.

`Nc1cc(N)cc(-c2nc3ccccc3o2)c1`: the inhibition was 53%.

As to `Nc1nc(-c2cc3ccccc3o2)cs1`, the inhibition is 3.5%.

As for `CNc1ccccc1C(C)(C)c1cc(-c2cccc(OC)c2)no1`, the inhibition was 3.34%.

Take `Cn1/c(=N\NC(=O)C2CCCCC2)sc2ccccc21`: the inhibition was 4.34%.

For `CCOC(=O)c1c(C)n(C)c2ccc(OCC(N)=O)cc12`, the inhibition is 0.2%.

Turning to `CCOC(=O)c1c(C)n(C)c2ccc(OC(C)=O)cc12`, the inhibition was -1.73%.

Consider `Cc1nn(C)c(C(=O)N/N=C/c2ccccc2)c1[N+](=O)[O-]`, for which the inhibition is -7.25%.

In the case of `COc1ccc(-n2c(SC3CCOC3=O)nc3ccccc3c2=O)cc1Cl` (stereo unspecified), the inhibition is 5.75%.

Turning to `CN1CCN(c2ccc(NC(=O)COc3ccccc3Cl)cc2)CC1`, the inhibition was 6.62%.

As for `COc1cccc(C(C(=O)NC2CCCC2)N(Cc2ccccc2OC)C(=O)c2ccco2)c1` (stereo unspecified), the inhibition is 2.53%.

For the molecule `COc1ccc(Nc2oc(COc3ccc(OC)cc3)nc2C#N)cc1`, the inhibition is -0.92%.

In the case of `Cc1ccc2cccc(OC(=O)/C=C\c3ccccc3)c2n1`, the inhibition was -1.17%.

As for `CN(C(=O)Oc1cccc2cccnc12)c1ccccc1`, the inhibition is 1.95%.

For `COc1ccccc1/C=C/C(=O)NCc1ccccn1`, the inhibition was -4.28%.

Take `COc1ccccc1/C=C/C(C)=O`: the inhibition is -0.82%.

As for `CCCNS(=O)(=O)c1ccc(NC(=O)Cc2cccs2)cc1`, the inhibition was 5.56%.

With `C/C=C/c1ccc(OCCCCOc2ccccc2C(C)=O)c(OC)c1`, the inhibition was 6.35%.

With `Brc1cccc(OCCOCCn2ccnc2)c1`, the inhibition is 4.09%.

In the case of `O=C(NCCN1CCc2ccccc2C1)C1CCN(S(=O)(=O)N2CCC3(CC2)OCCO3)CC1`, the inhibition was -3%.

Consider `O=C(NCc1ccco1)c1ccccc1-c1ccccc1`, for which the inhibition was -5.77%.

Regarding `O=C(NCc1ccco1)c1ccccc1Br`, the inhibition was -5.82%.

Take `O=c1ccnc(SCc2ccccc2Cl)[nH]1`: the inhibition was 3.49%.

In the case of `CCc1ccc2c(c1)[C@]1(C(=O)N2)[C@@H]2C(=O)N(Cc3ccccc3)C(=O)[C@@H]2[C@@H]2CCCN21`, the inhibition was 3.94%.

As for `CC(C)c1cc(C(=O)N2CCCC(C(=O)c3ccc4ccccc4c3)C2)on1` (stereo unspecified), the inhibition is 5.22%.

As for `CN(C)c1ccccc1C(=O)N1CCCC(C(=O)c2ccc3ccccc3c2)C1` (stereo unspecified), the inhibition is -4.94%.

`CCc1cccc2c1NC(=O)[C@]21[C@@H]2C(=O)N(Cc3ccccc3)C(=O)[C@@H]2[C@@H]2CCCN21`: the inhibition was -9.59%.

Take `CCn1nc(C)cc1C(=O)N1CCCC(C(=O)c2ccc3ccccc3c2)C1` (stereo unspecified): the inhibition is 5.72%.

For the molecule `Cc1cccc2c1NC(=O)C21N2CCCC2C(C(=O)c2ccc3ccccc3c2)C12C(=O)Nc1ccccc12` (stereo unspecified), the inhibition is 21.8%.

On to `Nc1nc(N2CCN(C(=O)c3ccco3)CC2)nc2ccc(Br)cc12`, for which the inhibition was 10.2%.

As for `Nc1c(Cl)ncnc1N1CCCC1`, the inhibition is -5.84%.

With `CCCCOCCCNS(=O)(=O)c1ccccc1`, the inhibition was -3.58%.

For the molecule `Cc1cc(Nc2cccc([N+](=O)[O-])c2)c2cccc(C)c2n1`, the inhibition was -6.77%.

In the case of `Cc1ccccc1C(=O)NNC1CC(=O)N(c2ccc3c(c2)OCCO3)C1=O` (stereo unspecified), the inhibition was -10.4%.

`O=C(COC(=O)c1ccc(O)cc1)Nc1cc(C(F)(F)F)ccc1Cl`: the inhibition is 0.39%.

Regarding `CCS(=O)(=O)CCSc1nc2ccccc2o1`, the inhibition was 3.19%.

Consider `c1ccc2oc(CCc3nc4ccccc4o3)nc2c1`, for which the inhibition was 0.98%.

`CCC(=O)c1ccc(OCCn2cnc3ccccc32)cc1`: the inhibition was 9.27%.

Take `COc1cc(NC(=O)c2ccco2)c(OC)cc1NC(=O)c1cc(OC)c(OC)c(OC)c1`: the inhibition was 3.83%.

As for `COc1ccc(NC(=O)c2ccco2)c(OC)c1`, the inhibition is -9.54%.

`Cc1ccc(-c2nnn(CC(=O)N(CC(=O)NC3CCCCC3)c3ccc(F)c(Cl)c3)n2)o1`: the inhibition is 1.56%.

For the molecule `O=C(Nc1ccccc1)N(Cc1ccc2c(c1)OCO2)Cc1nc2ccccc2c(=O)[nH]1`, the inhibition is 9.11%.

On to `CCOC(=O)C1(CCc2ccccc2)CCN(Cc2nccn2CC)CC1`, for which the inhibition is 4.84%.

Consider `CCOC(=O)C1(CCc2ccccc2)CCN(Cc2ccc(O)cc2)CC1`, for which the inhibition is 1.73%.

In the case of `Cn1cnnc1SCNC(=O)C(F)(F)F`, the inhibition was -14.5%.

Turning to `Cc1oc2cc(OCC(=O)O)ccc2c(=O)c1Oc1ccccc1`, the inhibition was -10.7%.

As to `CCN(CC)C(=O)Oc1ccc2c(=O)c(-c3ccccc3)coc2c1`, the inhibition was 8.19%.

Turning to `COc1ccccc1-c1coc2cc(OC(=O)/C=C/c3ccccc3)ccc2c1=O`, the inhibition was 12.4%.

Regarding `Cc1oc2cc(OC(C)C(=O)O)ccc2c(=O)c1Oc1ccccc1` (stereo unspecified), the inhibition was -9.62%.

Consider `CCOC(=O)c1oc2cc(OCC(N)=O)ccc2c(=O)c1-c1ccc(OC)c(OC)c1`, for which the inhibition was -2.49%.

Turning to `COc1ccccc1-c1coc2cc(OC(=O)N3CCOCC3)ccc2c1=O`, the inhibition was 0.83%.

As for `CCOC(=O)c1oc2cc(OC(C)=O)ccc2c(=O)c1-c1ccc(OC)c(OC)c1`, the inhibition is -4.14%.

As for `CC(=O)Oc1ccc2c(=O)c(-c3ccccc3)coc2c1`, the inhibition was 71.2%.

On to `CCOC(=O)N1CCC(NC(=O)C2CCN(S(=O)(=O)c3ccc4c(c3)oc(=O)n4C)CC2)CC1`, for which the inhibition was -3.61%.

Take `Cc1ccc(OCCNC(=O)c2cc(C(=O)NCCOc3ccc(C)cc3)cc([N+](=O)[O-])c2)cc1`: the inhibition was 1.97%.

On to `O=C1c2cc3ccccc3c(-c3ccccc3)c2C(=O)N1c1ccccn1`, for which the inhibition was 11.2%.

For the molecule `O=C(C1CCC(N2C(=O)C3CC=CCC3C2=O)CC1)N1CCCCC1` (stereo unspecified), the inhibition is 0.53%.

Take `COc1ccc2c(C#N)c3ccccn3c2c1`: the inhibition was 8.95%.

For the molecule `CCOc1ccccc1Oc1coc2cc(OCC(=O)O)ccc2c1=O`, the inhibition was 1.18%.

Turning to `COc1ccccc1-c1coc2cc(OCC(=O)OCc3ccccc3)ccc2c1=O`, the inhibition was 8.31%.

As to `N#Cc1c2ccc(OCC(N)=O)cc2n2ccccc12`, the inhibition is 5.54%.
